# PMC7862700, “An all-to-all approach to the identification of sequence-specific readers for epigenetic DNA modifications on cytosine”
# Experiments:
# Assay in all cases: DAPPL (digital affinity profiling via proximity ligation, sequencing); 10 mM Tris-HCl pH 7.5, 50 mM NaCl, 1 mM DTT, 4% glycerol, room temperature, 30 min; GST-TFs on glutathione beads, 16-mer random dsDNA library, 0.1% formaldehyde crosslink after washing; high values mean tight binding
# FLI1 = target: T1, FLI1 (Homo sapiens, UniProt Q01543 1-452); conditions: protein: recombinant; tags: N-terminal GST; dsDNA, one strand shown
# T1 sequence: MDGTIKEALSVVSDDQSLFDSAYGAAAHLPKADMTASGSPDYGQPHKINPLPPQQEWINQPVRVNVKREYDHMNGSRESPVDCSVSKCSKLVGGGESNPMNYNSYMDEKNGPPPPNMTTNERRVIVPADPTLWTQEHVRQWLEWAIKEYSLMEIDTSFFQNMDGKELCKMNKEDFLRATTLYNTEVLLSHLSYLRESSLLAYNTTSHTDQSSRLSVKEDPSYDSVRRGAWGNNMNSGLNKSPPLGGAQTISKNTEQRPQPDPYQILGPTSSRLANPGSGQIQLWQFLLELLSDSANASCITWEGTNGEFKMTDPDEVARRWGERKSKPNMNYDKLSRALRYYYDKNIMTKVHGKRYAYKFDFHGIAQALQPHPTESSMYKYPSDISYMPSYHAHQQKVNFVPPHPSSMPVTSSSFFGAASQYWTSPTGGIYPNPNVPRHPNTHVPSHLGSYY
# Method in brief: (§1)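 GST fusions of human transcription factors were expressed in yeast and captured with glutathione beads. Once given DNA barcodes and pooled alongside a tag-only sample, they were incubated for 30 min at room temperature with 200 nmole of a random double-stranded 16-mer DNA library in Tris/NaCl/DTT/glycerol buffer, then washed, crosslinked (0.1% formaldehyde), proximity-ligated, PCR-amplified and sequenced on an Illumina NextSeq500. The binding signal of each hexamer is its read frequency for a factor divided by its frequency for the tag-only sample.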
# ELK1 = target: T2, ELK1 (Homo sapiens, UniProt P19419 1-428); conditions: protein: recombinant; tags: N-terminal GST; dsDNA, one strand shown
# T2 sequence: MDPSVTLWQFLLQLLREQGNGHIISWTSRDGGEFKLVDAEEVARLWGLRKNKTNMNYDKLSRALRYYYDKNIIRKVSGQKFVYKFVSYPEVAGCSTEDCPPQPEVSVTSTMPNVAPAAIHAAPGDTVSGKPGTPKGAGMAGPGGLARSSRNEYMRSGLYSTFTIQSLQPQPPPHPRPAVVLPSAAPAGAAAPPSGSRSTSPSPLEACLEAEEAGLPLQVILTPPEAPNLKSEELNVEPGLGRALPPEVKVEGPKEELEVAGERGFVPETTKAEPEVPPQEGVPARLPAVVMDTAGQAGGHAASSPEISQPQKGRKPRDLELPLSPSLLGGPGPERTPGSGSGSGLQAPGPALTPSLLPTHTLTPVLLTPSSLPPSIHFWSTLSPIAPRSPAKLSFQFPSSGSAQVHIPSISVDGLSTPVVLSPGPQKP
# Method in brief: as §1
# GABPA = target: T3, GABPA (Homo sapiens, UniProt Q06546 1-454); conditions: protein: recombinant; tags: N-terminal GST; dsDNA, one strand shown
# T3 sequence: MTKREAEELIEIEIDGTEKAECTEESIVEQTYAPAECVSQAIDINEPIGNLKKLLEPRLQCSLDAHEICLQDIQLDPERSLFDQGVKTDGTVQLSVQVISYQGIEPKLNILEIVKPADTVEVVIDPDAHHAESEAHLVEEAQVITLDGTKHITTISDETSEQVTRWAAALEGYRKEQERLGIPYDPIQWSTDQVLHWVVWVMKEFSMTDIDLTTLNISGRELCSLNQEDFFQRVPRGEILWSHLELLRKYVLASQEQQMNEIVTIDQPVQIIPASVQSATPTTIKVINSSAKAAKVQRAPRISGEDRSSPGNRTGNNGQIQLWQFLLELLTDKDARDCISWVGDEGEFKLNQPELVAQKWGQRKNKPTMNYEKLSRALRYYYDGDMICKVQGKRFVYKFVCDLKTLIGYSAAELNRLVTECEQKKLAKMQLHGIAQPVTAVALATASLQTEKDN
# Method in brief: as §1
# ERG = target: T4, ERG (Homo sapiens, UniProt P11308 1-479); conditions: protein: recombinant; tags: N-terminal GST; dsDNA, one strand shown
# T4 sequence: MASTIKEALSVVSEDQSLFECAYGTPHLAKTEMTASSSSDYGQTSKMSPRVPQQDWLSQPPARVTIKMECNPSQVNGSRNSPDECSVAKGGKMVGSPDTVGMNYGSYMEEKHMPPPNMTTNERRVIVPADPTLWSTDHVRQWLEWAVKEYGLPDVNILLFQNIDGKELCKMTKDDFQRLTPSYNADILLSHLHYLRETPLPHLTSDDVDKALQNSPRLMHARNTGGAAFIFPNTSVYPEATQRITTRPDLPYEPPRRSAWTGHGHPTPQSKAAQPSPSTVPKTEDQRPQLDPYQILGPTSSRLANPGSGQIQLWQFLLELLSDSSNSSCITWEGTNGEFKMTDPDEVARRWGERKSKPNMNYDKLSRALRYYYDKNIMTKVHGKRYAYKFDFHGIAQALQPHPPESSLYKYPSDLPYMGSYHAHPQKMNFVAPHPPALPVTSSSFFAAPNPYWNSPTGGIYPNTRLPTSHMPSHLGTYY
# Method in brief: as §1
# ELF1 = ELF1 (Homo sapiens, UniProt P32519 1-619); conditions: protein: recombinant; tags: N-terminal GST; dsDNA, one strand shown
# Sequence of ELF1 (P32519 whole entry): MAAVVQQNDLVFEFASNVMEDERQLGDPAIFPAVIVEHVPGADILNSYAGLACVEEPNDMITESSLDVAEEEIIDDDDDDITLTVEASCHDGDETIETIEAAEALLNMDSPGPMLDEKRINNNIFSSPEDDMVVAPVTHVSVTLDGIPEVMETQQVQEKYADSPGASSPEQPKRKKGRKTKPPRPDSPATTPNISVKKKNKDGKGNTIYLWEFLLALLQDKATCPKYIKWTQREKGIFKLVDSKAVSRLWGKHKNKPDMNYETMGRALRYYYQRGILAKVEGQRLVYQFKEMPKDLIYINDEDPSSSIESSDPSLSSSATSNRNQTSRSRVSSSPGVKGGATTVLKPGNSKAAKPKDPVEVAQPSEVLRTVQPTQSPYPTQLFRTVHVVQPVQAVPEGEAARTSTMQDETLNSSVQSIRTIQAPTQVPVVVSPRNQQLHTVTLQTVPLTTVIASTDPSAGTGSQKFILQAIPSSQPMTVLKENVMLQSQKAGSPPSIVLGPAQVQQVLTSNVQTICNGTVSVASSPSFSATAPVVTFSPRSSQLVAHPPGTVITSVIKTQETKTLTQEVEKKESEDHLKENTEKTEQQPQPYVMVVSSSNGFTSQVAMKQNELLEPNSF
# Method in brief: as §1
# EHF = target: T5, EHF (Homo sapiens, UniProt Q9NZC4 1-300); conditions: protein: recombinant; tags: N-terminal GST; dsDNA, one strand shown
# T5 sequence: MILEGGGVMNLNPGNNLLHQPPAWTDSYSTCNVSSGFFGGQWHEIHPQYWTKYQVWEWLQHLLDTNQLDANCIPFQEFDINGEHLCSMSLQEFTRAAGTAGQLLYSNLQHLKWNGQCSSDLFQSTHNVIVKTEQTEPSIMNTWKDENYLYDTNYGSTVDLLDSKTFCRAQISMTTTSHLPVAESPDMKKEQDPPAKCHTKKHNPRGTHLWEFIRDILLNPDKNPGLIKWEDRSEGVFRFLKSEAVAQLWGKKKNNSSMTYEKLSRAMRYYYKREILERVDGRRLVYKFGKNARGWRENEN
# Method in brief: as §1
# SPI1 = SPI1 (Homo sapiens, UniProt P17947 1-270); conditions: protein: recombinant; tags: N-terminal GST; dsDNA, one strand shown
# Method in brief: as §1
# SPIB = SPIB (Homo sapiens, UniProt Q01892 1-262); conditions: protein: recombinant; tags: N-terminal GST; dsDNA, one strand shown
# Sequence of SPIB (Q01892 whole entry): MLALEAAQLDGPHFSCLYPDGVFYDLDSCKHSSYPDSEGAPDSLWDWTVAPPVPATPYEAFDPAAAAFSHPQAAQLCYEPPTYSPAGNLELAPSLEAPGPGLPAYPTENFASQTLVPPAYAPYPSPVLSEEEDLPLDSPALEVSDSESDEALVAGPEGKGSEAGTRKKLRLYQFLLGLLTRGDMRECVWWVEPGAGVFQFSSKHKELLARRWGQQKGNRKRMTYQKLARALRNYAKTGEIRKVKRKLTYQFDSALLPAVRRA
# Method in brief: as §1
# ELK3 = target: T6, ELK3 (Homo sapiens, UniProt P41970 1-407); conditions: protein: recombinant; tags: N-terminal GST; dsDNA, one strand shown
# T6 sequence: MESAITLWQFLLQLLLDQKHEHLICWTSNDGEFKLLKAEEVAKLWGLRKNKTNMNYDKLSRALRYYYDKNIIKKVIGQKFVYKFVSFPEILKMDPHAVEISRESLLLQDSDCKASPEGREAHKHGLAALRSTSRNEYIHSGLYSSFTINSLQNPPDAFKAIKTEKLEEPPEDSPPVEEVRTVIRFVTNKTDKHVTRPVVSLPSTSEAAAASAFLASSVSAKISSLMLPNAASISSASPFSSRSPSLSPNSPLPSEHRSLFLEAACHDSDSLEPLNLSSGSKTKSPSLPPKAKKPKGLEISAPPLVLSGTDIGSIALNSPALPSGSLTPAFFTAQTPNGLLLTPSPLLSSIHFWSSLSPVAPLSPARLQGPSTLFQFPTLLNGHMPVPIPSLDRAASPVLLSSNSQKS
# Method in brief: as §1
# FEV = target: T7, FEV (Homo sapiens, UniProt Q99581 1-238); conditions: protein: recombinant; tags: N-terminal GST; dsDNA, one strand shown
# T7 sequence: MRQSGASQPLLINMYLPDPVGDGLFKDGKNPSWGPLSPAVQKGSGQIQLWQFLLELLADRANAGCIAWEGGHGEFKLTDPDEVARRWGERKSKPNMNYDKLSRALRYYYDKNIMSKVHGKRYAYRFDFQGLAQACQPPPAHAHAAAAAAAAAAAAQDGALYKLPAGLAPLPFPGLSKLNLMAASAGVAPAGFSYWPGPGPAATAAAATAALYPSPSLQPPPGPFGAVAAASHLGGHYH
# Method in brief: as §1
# ETV5 = ETV5 (Homo sapiens, UniProt P41161 1-510); conditions: protein: recombinant; tags: N-terminal GST; dsDNA, one strand shown
# Sequence of ETV5 (P41161 whole entry): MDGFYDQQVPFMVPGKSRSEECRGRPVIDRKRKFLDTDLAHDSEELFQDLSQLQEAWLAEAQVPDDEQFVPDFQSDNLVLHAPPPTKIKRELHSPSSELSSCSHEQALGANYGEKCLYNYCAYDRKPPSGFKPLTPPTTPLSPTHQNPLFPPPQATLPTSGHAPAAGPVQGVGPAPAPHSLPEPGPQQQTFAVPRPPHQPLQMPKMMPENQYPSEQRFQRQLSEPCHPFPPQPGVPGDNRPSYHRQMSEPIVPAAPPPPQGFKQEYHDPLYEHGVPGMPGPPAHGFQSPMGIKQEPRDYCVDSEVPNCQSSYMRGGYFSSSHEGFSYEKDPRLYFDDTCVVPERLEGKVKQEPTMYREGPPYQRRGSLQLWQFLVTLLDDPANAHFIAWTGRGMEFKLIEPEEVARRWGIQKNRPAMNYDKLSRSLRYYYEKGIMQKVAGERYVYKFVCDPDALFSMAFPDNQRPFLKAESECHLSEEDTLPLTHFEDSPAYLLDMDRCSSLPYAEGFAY
# Method in brief: as §1
# HSF1 = HSF1 (Homo sapiens, UniProt Q00613 1-529); conditions: protein: recombinant; tags: N-terminal GST; chain copies: 3; dsDNA, one strand shown
# Sequence of HSF1 (Q00613 whole entry): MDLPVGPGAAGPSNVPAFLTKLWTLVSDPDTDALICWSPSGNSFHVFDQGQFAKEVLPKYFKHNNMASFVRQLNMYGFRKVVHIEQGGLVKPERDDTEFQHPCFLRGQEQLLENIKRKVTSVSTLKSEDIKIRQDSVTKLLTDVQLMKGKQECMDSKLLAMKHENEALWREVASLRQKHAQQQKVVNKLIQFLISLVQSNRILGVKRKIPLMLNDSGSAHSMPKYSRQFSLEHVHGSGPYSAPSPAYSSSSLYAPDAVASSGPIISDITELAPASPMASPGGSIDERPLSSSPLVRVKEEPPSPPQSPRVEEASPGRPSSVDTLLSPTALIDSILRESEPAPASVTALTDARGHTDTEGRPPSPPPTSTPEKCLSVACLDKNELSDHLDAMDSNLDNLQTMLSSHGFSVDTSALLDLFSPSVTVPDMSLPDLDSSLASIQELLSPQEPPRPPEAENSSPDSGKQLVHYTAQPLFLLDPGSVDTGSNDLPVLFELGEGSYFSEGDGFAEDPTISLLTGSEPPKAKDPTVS
# Method in brief: as §1
# SPIC = target: T8, SPIC (Homo sapiens, UniProt Q8N5J4 1-248); conditions: protein: recombinant; tags: N-terminal GST; dsDNA, one strand shown
# T8 sequence: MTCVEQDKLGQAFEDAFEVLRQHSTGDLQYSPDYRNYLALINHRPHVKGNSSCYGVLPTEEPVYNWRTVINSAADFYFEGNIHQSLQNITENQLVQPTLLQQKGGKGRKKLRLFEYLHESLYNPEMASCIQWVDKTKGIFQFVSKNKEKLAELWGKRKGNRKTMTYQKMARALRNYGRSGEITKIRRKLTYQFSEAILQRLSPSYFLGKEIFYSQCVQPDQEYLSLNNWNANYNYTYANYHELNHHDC
# Method in brief: as §1
# ELF4 = ELF4 (Homo sapiens, UniProt Q99607 1-663); conditions: protein: recombinant; tags: N-terminal GST; dsDNA, one strand shown
# Sequence of ELF4 (Q99607 whole entry): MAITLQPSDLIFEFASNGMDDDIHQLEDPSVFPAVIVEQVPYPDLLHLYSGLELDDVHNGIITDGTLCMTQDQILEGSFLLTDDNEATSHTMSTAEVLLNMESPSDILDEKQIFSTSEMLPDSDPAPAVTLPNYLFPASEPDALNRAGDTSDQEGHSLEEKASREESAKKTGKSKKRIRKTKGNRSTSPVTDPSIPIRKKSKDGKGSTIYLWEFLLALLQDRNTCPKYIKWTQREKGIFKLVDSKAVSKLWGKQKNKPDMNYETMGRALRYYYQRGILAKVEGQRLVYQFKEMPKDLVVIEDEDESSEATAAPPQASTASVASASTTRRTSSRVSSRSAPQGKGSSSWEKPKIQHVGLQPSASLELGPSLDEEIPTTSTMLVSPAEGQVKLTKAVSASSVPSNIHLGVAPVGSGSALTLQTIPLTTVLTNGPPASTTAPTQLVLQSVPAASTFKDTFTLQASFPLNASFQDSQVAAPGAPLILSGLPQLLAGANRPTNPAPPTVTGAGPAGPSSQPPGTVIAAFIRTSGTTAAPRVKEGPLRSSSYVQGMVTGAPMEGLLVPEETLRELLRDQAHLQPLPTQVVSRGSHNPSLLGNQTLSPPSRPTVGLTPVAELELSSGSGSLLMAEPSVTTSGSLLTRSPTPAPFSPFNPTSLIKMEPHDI
# Method in brief: as §1
# ELK4 = target: T9, ELK4 (Homo sapiens, UniProt P28324-2 1-405); conditions: protein: recombinant; tags: N-terminal GST; dsDNA, one strand shown
# T9 sequence: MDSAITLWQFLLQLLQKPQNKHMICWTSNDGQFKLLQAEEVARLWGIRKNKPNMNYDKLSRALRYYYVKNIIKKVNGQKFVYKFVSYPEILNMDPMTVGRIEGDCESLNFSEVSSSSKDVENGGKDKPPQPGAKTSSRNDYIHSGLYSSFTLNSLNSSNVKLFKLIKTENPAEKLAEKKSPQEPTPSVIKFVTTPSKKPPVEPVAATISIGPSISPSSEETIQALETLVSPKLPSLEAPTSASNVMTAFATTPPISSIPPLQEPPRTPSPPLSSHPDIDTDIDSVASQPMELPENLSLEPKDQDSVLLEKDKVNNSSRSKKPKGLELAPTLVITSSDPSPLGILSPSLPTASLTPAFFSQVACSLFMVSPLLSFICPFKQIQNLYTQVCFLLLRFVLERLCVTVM
# Method in brief: as §1
# ETV2 = target: T10, ETV2 (Homo sapiens, UniProt O00321 1-342); conditions: protein: recombinant; tags: N-terminal GST; dsDNA, one strand shown
# T10 sequence: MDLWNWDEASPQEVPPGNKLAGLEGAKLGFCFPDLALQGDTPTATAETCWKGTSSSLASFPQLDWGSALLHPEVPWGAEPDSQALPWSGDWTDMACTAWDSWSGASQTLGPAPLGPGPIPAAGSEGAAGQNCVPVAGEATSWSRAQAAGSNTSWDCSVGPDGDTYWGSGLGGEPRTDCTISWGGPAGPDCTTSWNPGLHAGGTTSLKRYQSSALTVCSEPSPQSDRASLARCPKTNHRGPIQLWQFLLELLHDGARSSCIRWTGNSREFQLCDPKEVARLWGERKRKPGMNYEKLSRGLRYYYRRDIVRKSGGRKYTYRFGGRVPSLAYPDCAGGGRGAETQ
# Method in brief: as §1
# ELF3 = target: T11, ELF3 (Homo sapiens, UniProt P78545 1-371); conditions: protein: recombinant; tags: N-terminal GST; dsDNA, one strand shown
# T11 sequence: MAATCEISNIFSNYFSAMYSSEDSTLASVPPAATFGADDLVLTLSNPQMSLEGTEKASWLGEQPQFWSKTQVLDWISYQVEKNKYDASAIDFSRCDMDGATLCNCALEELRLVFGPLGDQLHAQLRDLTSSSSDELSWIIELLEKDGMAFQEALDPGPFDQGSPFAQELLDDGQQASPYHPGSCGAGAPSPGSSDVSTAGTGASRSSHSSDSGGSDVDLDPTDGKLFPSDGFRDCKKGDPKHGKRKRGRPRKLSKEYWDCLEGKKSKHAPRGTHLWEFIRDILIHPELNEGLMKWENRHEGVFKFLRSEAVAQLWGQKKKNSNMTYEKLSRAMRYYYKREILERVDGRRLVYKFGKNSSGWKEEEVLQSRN
# Method in brief: as §1
# CRX = CRX (Homo sapiens, UniProt O43186 1-299); conditions: protein: recombinant; tags: N-terminal GST; dsDNA, one strand shown
# Sequence of CRX (O43186 whole entry): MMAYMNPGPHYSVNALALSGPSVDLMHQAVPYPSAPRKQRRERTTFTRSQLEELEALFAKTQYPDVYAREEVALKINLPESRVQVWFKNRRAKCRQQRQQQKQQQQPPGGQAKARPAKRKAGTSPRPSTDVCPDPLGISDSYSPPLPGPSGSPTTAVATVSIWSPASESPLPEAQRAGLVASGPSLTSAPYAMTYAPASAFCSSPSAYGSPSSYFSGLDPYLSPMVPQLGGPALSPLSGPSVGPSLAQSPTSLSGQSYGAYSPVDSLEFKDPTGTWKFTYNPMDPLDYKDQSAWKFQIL
# Method in brief: as §1
# ETV1 = ETV1 (Homo sapiens, UniProt P50549 1-477); conditions: protein: recombinant; tags: N-terminal GST; dsDNA, one strand shown
# Sequence of ETV1 (P50549 whole entry): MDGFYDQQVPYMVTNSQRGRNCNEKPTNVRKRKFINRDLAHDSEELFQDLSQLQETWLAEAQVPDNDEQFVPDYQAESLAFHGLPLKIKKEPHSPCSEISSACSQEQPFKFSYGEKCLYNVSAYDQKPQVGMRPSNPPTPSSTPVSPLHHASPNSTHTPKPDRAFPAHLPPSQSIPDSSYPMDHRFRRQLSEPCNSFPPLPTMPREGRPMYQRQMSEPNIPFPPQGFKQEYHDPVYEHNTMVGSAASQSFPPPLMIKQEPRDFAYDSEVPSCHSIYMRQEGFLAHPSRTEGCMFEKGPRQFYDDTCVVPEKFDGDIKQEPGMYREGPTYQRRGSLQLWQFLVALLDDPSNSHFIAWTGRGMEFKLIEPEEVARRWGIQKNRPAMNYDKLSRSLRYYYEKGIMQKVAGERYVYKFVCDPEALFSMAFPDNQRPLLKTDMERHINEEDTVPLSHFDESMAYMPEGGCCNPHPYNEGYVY
# Method in brief: as §1
sequence,measurement,setting,value
CTACGC,binding signal,FLI1,"1.71 fold enrichment (6-mer frequency, TF over GST control)"
same,binding signal,ELK1,"1.59 fold enrichment (6-mer frequency, TF over GST control)"
same,binding signal,GABPA,"1.56 fold enrichment (6-mer frequency, TF over GST control)"
same,binding signal,ERG,"1.47 fold enrichment (6-mer frequency, TF over GST control)"
same,binding signal,ELF1,"1.55 fold enrichment (6-mer frequency, TF over GST control)"
same,binding signal,EHF,"1.56 fold enrichment (6-mer frequency, TF over GST control)"
same,binding signal,SPI1,"1.59 fold enrichment (6-mer frequency, TF over GST control)"
same,binding signal,SPIB,"1.6 fold enrichment (6-mer frequency, TF over GST control)"
same,binding signal,ELK3,"1.56 fold enrichment (6-mer frequency, TF over GST control)"
same,binding signal,FEV,"1.62 fold enrichment (6-mer frequency, TF over GST control)"
same,binding signal,ETV5,"1.6 fold enrichment (6-mer frequency, TF over GST control)"
same,binding signal,HSF1,"1.39 fold enrichment (6-mer frequency, TF over GST control)"
same,binding signal,SPIC,"1.36 fold enrichment (6-mer frequency, TF over GST control)"
same,binding signal,ELF4,"1.51 fold enrichment (6-mer frequency, TF over GST control)"
same,binding signal,ELK4,"1.6 fold enrichment (6-mer frequency, TF over GST control)"
same,binding signal,ETV2,"1.57 fold enrichment (6-mer frequency, TF over GST control)"
same,binding signal,ELF3,"1.57 fold enrichment (6-mer frequency, TF over GST control)"
same,binding signal,CRX,"1.38 fold enrichment (6-mer frequency, TF over GST control)"
same,binding signal,ETV1,"1.55 fold enrichment (6-mer frequency, TF over GST control)"
